SMILES strings stand for the structures. Results filed as inconclusive are left out. Activity calls are given as the source filed them. Rule for the calls, unless noted: active = hit-call score of the fitted dose curve at least 0.9, where 1 is the maximum; inactive = score below 0.9.

In general, AC50 refers to the concentration giving half of the maximal activity seen.

Test [1] has as its target Paired box protein Pax-6 (Homo sapiens) (UniProt P26367). Briefly: ATG_Pax6_CIS: Attagene CIS-FACTORIAL HepG2 Assay for human Paired Box 6 (PAX6) (AID 2282956). The settings on record: HepG2 CIS-FACTORIAL PAX6 reporter transcription, RNA readout; actives raise or lower the signal. An outline of the steps: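 HepG2 cells transiently transfected with multiplexed cis-promoter reporter units (endogenous TF activity) were dosed for 24 h. Reporter mRNA was quantified by RT-PCR, 6-FAM labeling, HpaI digestion and capillary electrophoresis; bidirectional fitting versus DMSO baseline.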

The nature of test [2]: ATG_PXRE_CIS: Attagene CIS-FACTORIAL HepG2 Assay for human Pregnane X Receptor Element (PXRE) (AID 2282957). The settings on record: HepG2 Attagene CIS-FACTORIAL PXRE reporter, mRNA; actives raise or lower the signal. A digest of the protocol:
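Transfect HepG2 with MRTUs (cis promoter elements); dose chemical, incubate 24 h; isolate RNA, RT with oligo(dT), PCR, 6-FAM label, HpaI cut, CE. Gain/loss fit vs DMSO.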

The nature of test [3]: ATG_PPRE_CIS: Attagene CIS-FACTORIAL HepG2 Assay for human Peroxisome Proliferator-activated Response Element (PPRE) (AID 2282958). The following applies: HepG2 PPRE cis-element reporter, Attagene transcription factor profiling; actives raise or lower the signal. A digest of the protocol:
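Endogenous PPRE-driven transcription is measured in HepG2 cells carrying transfected multi-reporter constructs. Reporter transcripts are quantified by RT-PCR, HpaI digestion and capillary electrophoresis 24 h after dosing. DMSO baseline, bidirectional fit.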

Test [4] can be described thus: ATG_RORE_CIS: Attagene CIS-FACTORIAL HepG2 Assay for human RAR-related Orphan Receptor Element (RORE) (AID 2282959). The following applies: HepG2 Attagene cis-factorial RORE reporter, mRNA; actives raise or lower the signal. An outline of the steps: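 RORE reporter transcripts reflecting endogenous factor activity were read after 24 h compound exposure of transfected HepG2 cells, using reverse transcription, PCR, fluorescent labelling and capillary electrophoresis sizing. Gain or loss fitted against DMSO.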

A short description of test [5]: ATG_Sox_CIS: Attagene CIS-FACTORIAL HepG2 Assay for human SRY-box transcription factor (SOX) (AID 2282960). The following applies: HepG2 Attagene cis-factorial SOX reporter, mRNA; actives raise or lower the signal. A digest of the protocol:
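Reporter transcripts, measured by RT-PCR and capillary electrophoresis of labelled fragments, report endogenous SOX transcription factor activity. Transiently transfected human HepG2 cells receive chemical for 24 h; changes in either direction are fitted relative to DMSO.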

For test [6], the target named is Transcription factor Sp1 (Homo sapiens) (UniProt P08047). Briefly: ATG_Sp1_CIS: Attagene CIS-FACTORIAL HepG2 Assay for human Specificity Protein 1 (Sp1) (AID 2282961). The settings on record: HepG2 Sp1 cis-reporter transcription, actives raise or lower the signal. A digest of the protocol: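 Read-out is reporter transcript level, measured by RT-PCR and fluorescent capillary electrophoresis after 24 h chemical treatment. System: transiently transfected HepG2 cells reporting endogenous transcription factor activity; gain or loss fitted against DMSO baseline.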

Test [7] in a line: ATG_SREBP_CIS: Attagene CIS-FACTORIAL HepG2 Assay for human Sterol Regulatory Element Binding (SREBP) (AID 2282962). The following applies: HepG2 Attagene cis-factorial SREBP reporter, mRNA; actives raise or lower the signal. An outline of the steps:
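HepG2 cells transiently transfected with multiplexed cis-element reporter units report endogenous transcription factor activity. After 24 h of chemical exposure, reporter mRNA was quantified by RT-PCR, 6-FAM labelling, HpaI digestion and capillary electrophoresis; bidirectional fits used DMSO as baseline.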

The target in test [8] is Signal transducer and activator of transcription 3 (Homo sapiens) (UniProt P40763). Briefly: ATG_STAT3_CIS: Attagene CIS-FACTORIAL HepG2 Assay for human Signal Transducer and Activator of Transcription 3 (STAT3) (AID 2282963). The following applies: HepG2, Attagene cis-factorial STAT3 reporter transcription; actives raise or lower the signal. An outline of the steps: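 Transcript-level reporter assay. HepG2 transient MRTU transfection, 24 h exposure, fluorescence detection after RT-PCR and CE; DMSO baseline.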

Test [9] in a line: ATG_TCF_b_cat_CIS: Attagene CIS-FACTORIAL HepG2 Assay for human T-Cell-Factor with beta-catenin (TCF/b-cat) (AID 2282965). The following applies: HepG2 TCF/beta-catenin cis-reporter transcription, actives raise or lower the signal. A digest of the protocol:
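HepG2 cells transiently transfected with multiple cis-promoter-regulated reporter transcription units, so endogenous transcription factor activity is measured. Reporter mRNA read 24 hours after dosing by RT-PCR, fluorescent labelling and capillary electrophoresis; bidirectional fitting against DMSO.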

The nature of test [10]: ATG_TAL_CIS: Attagene CIS-FACTORIAL HepG2 Assay for human TAL Basal Promoter (AID 2282966).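 Note: background control endpoint measuring basal TAL promoter reporter mRNA not a specific factor.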 The following applies: HepG2 Attagene cis-factorial TAL promoter reporter; actives raise or lower the signal. A digest of the protocol:
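Fluorescence of labelled reporter cDNA fragments, resolved by capillary electrophoresis, gave the readout. Human HepG2 liver cells carried transiently transfected cis-element reporter units and were treated for 24 hours; activity was fitted bidirectionally against DMSO.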

Test [11] can be described thus: ATG_TGFb_CIS: Attagene CIS-FACTORIAL HepG2 Assay for human Transforming Growth Factor (TGF) (AID 2282967). The following applies: HepG2 Attagene CIS TGFb reporter, mRNA transcription; actives raise or lower the signal. A digest of the protocol: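 Transient MRTU transfection of HepG2 (FuGene 6). Dose 24 h. TriZol RNA, oligo(dT) RT, PCR, 6-FAM primer extension, HpaI cut, CE. Bidirectional fit, DMSO = baseline.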

Test [12] can be described thus: ATG_VDRE_CIS: Attagene CIS-FACTORIAL HepG2 Assay for human Vitamin D Receptor Element (VDRE) (AID 2282968). The settings on record: HepG2 VDRE cis-reporter transcription, actives raise or lower the signal. A digest of the protocol: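 RT-PCR/CE readout of reporter mRNA; HepG2, transient transfection, 24 h dosing; DMSO baseline; bidirectional analysis.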
In test [13] the target is Estrogen receptor (Homo sapiens) (UniProt P03372). Briefly: ATG_ERa_TRANS: Attagene TRANS-FACTORIAL HepG2 Assay for human Estrogen Receptor alpha (ERa) (AID 2282970; active = hit-call score of the fitted dose curve at least 0.9, where 1 is the maximum). The settings on record: HepG2 Attagene TRANS ERa GAL4 reporter, mRNA. A digest of the protocol: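 Human liver HepG2, transient transfection of multiple GAL4-UAS reporter units; TRANS format (exogenous NR-Gal4 chimera). 24 h dosing. Readout: reporter mRNA, RT-PCR, 6-FAM primer extension, HpaI digest, capillary electrophoresis. Positive direction vs DMSO.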

For test [14], the target named is X-box-binding protein 1 (Homo sapiens) (UniProt P17861). Briefly: ATG_Xbp1_CIS: Attagene CIS-FACTORIAL HepG2 Assay for human X-box Binding Protein 1 (XBP1) (AID 2282972). The settings on record: HepG2 XBP1 cis-element reporter, Attagene multiplex; actives raise or lower the signal. A digest of the protocol: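 HepG2 cells transiently transfected with cis-regulated multiple reporter transcription units; endogenous transcription factor activity measured 24 hours after chemical dosing. Reporter mRNA quantified by RT-PCR, 6-FAM primer extension, HpaI digestion and capillary electrophoresis; bidirectional fitting versus DMSO.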

Test [15] can be described thus: ATG_GAL4_TRANS: Attagene TRANS-FACTORIAL HepG2 Assay for GAL4 (Internal Marker) (AID 2282976; active = hit-call score of the fitted dose curve at least 0.9, where 1 is the maximum). The settings on record: HepG2 Attagene TRANS GAL4 internal marker reporter. An outline of the steps: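 First, HepG2 cells were transfected with reporter units under GAL4-UAS control. Next, they were treated with chemical for 24 h. Finally, RNA was reverse-transcribed, PCR-amplified, FAM-labelled and resolved by capillary electrophoresis, with induction scored against DMSO.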

Test [16] in a line: ATG_TA_CIS: Attagene CIS-FACTORIAL HepG2 Assay for human TA Basal Promoter (AID 2282964). The settings on record: HepG2 Attagene CIS-factorial TA basal promoter reporter; actives raise or lower the signal. An outline of the steps:
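Read-out: fluorescent reporter-transcript fragments resolved by capillary electrophoresis after RT-PCR and HpaI digestion. Source: HepG2 cells carrying transiently transfected multi-reporter cis constructs, treated 24 h. Endpoint fitted bidirectionally relative to DMSO.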

Test [17] concerns the target Steroid hormone receptor ERR1 (Homo sapiens) (UniProt P11474). Briefly: ATG_ERRa_TRANS: Attagene TRANS-FACTORIAL HepG2 Assay for human Estrogen-Related Receptor alpha (ERRa) (AID 2282971; active = hit-call score of the fitted dose curve at least 0.9, where 1 is the maximum). The following applies: HepG2 Attagene TRANS reporter, ERRa transactivation. An outline of the steps: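 Reporter transcript induction was quantified by RT-PCR and capillary electrophoresis of FAM-labelled, HpaI-cut products after 24 h treatment of HepG2 cells carrying transiently transfected GAL4-UAS reporter units and an exogenous ERRa-Gal4 fusion; activity scored as increase over DMSO.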

Test [18] in a line: ATG_M_19_TRANS: Attagene TRANS-FACTORIAL HepG2 Assay for M19 Transcription Factor (Internal Marker) (AID 2282974; active = hit-call score of the fitted dose curve at least 0.9, where 1 is the maximum). The settings on record: HepG2 Attagene TRANS-FACTORIAL M19 internal marker reporter. A digest of the protocol:
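Background-control readout: after 24 h chemical exposure of transfected HepG2 carrying GAL4-driven reporter units, RNA was reverse-transcribed, amplified, fluorescently labeled and sized by capillary electrophoresis; gain-of-signal fit against DMSO.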

For test [19], the target named is Nuclear receptor subfamily 1 group I member 3 (Homo sapiens) (UniProt Q14994). Briefly: ATG_CAR_TRANS: Attagene TRANS-FACTORIAL HepG2 Assay for human Constitutive Androstane Receptor (CAR) (AID 2282969; active = hit-call score of the fitted dose curve at least 0.9, where 1 is the maximum;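 note: activators raise reporter mRNA above DMSO so AC50 marks induction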). The settings on record: HepG2 Attagene TRANS-FACTORIAL CAR reporter. A digest of the protocol: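 HepG2 cells transiently transfected with multiplexed GAL4-UAS reporter units expressing chimeric NR-Gal4 proteins; compound exposure 24 h. Reporter mRNA measured by RT-PCR, 6-FAM labelling, HpaI digestion and capillary electrophoresis; gain-of-signal fitted against DMSO baseline.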
Chain of Nuclear receptor subfamily 1 group I member 3 (Homo sapiens) (Q14994 whole entry, looked up, the tested form may be a part): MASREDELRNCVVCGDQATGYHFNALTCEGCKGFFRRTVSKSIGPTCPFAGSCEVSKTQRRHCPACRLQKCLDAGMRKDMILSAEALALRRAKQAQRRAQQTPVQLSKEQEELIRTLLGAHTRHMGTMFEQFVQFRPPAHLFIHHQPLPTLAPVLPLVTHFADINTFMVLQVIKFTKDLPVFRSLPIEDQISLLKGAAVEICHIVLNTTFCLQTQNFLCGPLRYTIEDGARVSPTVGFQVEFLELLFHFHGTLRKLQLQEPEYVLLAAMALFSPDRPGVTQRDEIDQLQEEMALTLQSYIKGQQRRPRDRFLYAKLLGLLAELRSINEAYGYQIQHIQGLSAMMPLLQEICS

Chain of Signal transducer and activator of transcription 3 (Homo sapiens) (P40763 whole entry, looked up): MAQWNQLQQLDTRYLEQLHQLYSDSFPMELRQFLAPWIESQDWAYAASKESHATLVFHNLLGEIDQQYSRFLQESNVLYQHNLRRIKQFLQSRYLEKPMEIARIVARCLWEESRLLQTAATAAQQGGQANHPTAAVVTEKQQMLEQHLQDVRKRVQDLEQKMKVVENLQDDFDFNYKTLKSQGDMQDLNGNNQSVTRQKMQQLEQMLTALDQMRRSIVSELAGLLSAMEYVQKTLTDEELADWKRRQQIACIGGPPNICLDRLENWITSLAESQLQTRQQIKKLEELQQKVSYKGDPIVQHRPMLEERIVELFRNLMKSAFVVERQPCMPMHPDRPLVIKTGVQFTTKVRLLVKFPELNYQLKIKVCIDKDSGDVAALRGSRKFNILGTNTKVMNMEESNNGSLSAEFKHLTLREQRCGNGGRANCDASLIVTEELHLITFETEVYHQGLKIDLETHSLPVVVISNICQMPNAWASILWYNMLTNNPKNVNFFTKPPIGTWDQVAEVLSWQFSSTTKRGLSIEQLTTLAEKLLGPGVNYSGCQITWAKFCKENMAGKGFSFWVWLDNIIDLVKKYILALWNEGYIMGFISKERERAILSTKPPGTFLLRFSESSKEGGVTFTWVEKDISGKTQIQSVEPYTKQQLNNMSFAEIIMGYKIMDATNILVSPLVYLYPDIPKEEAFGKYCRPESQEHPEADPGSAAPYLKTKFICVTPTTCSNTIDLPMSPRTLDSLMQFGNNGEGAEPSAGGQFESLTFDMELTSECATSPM
Chain of X-box-binding protein 1 (Homo sapiens) (P17861 whole entry, looked up): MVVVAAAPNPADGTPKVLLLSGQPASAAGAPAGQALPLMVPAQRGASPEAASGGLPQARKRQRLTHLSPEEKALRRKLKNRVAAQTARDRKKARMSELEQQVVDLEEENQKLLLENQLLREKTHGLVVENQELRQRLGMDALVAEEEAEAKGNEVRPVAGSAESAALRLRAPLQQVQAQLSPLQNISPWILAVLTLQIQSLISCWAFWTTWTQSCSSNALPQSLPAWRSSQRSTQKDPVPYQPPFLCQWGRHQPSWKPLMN
Chain of Estrogen receptor (Homo sapiens) (P03372 whole entry, looked up, the tested form may be a part): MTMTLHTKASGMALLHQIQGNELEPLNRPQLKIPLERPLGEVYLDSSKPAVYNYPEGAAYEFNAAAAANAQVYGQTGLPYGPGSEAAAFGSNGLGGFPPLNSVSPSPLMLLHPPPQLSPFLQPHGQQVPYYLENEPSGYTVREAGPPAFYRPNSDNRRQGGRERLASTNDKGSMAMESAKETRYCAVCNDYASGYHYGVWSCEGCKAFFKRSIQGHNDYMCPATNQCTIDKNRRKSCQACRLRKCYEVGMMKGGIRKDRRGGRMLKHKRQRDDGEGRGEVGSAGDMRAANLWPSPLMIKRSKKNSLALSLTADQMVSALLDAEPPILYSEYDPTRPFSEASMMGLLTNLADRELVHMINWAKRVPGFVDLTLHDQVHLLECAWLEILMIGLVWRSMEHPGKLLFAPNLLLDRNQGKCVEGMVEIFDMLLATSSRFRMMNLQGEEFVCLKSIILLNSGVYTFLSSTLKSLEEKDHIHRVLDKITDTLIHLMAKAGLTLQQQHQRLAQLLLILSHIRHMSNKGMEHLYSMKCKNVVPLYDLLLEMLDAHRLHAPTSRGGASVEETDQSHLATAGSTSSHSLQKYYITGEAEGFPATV
Chain of Paired box protein Pax-6 (Homo sapiens) (P26367 whole entry, looked up): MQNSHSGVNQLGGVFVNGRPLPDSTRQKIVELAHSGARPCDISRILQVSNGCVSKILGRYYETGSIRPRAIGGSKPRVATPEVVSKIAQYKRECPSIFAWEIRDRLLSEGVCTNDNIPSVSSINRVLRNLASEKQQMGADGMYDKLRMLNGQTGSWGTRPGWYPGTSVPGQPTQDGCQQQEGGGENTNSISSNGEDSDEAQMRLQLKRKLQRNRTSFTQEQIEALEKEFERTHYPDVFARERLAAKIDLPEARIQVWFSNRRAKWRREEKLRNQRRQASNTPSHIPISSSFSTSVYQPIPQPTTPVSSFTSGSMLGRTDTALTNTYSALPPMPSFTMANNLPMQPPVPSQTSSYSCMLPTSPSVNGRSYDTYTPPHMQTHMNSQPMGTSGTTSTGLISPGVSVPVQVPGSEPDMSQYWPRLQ
Chain of Transcription factor Sp1 (Homo sapiens) (P08047 whole entry, looked up): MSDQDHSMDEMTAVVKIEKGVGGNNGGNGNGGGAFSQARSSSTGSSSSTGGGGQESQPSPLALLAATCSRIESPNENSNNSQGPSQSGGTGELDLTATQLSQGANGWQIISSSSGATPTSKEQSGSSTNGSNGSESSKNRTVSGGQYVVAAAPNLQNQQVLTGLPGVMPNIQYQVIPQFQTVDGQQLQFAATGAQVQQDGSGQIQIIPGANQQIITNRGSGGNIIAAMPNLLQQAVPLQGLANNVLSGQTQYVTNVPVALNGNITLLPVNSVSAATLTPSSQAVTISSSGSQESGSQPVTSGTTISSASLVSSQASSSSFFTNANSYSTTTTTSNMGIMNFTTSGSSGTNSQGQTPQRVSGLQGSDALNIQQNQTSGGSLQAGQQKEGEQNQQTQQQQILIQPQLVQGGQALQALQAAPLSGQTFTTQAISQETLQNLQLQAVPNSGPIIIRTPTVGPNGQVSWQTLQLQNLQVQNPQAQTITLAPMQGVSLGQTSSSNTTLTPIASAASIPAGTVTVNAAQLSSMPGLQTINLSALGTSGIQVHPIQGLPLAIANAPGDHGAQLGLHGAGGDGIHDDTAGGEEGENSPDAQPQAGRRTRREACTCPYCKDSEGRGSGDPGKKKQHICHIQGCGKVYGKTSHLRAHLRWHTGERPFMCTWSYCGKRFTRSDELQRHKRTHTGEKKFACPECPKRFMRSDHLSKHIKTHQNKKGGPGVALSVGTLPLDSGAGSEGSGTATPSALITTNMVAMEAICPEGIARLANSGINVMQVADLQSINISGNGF
Chain of Steroid hormone receptor ERR1 (Homo sapiens) (P11474 whole entry, looked up, the tested form may be a part): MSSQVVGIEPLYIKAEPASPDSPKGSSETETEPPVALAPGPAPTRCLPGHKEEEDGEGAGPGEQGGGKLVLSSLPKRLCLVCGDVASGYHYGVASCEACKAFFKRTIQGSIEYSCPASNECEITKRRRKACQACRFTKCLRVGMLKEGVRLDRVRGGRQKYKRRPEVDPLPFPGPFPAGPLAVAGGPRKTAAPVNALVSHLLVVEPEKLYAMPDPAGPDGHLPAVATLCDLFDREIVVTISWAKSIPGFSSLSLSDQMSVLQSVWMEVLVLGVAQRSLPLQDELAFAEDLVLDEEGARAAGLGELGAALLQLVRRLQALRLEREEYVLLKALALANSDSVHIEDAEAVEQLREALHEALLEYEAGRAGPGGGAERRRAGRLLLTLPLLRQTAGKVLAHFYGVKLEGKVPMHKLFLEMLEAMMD

As for `O=C1OC(=O)c2ccc3c4c(ccc1c24)C(=O)OC3=O`, the call in test [1], in test [2], in [3], in test [4], in [5] and in test [6] was inactive. Also, the molecule was called inactive in test [7], in test [8], in [9], in test [10], in test [11] and in test [12]. Moreover, the molecule was classed as inactive in [13], in test [14] and in test [15].
In the case of `O=C(Cl)C(F)(F)C(F)(F)C(F)(F)C(F)(F)C(F)(F)C(F)(F)F`, the molecule was classed as inactive in [1], in test [2], in test [5], in test [6], in test [7] and in test [8]. The call in [16], in test [10], in test [11], in test [12], in test [13] and in test [17] was inactive. The result in test [14] and in [15] was inactive. The AC50 in test [3] was 60.3 µM (active).
Take `O=c1[nH]cccc1O`: the call in test [2], in [3], in [5], in [6], in [7] and in [8] was inactive. In addition, the call in [16], in test [10], in [11], in [12], in test [17] and in [14] was inactive. In addition, the molecule was called inactive in [18] and in [15].
For `CCOC(OCC)OCC`, the call in test [1], in test [3], in test [4], in [5], in test [6] and in [7] was inactive. Moreover, the call in test [8], in [16], in test [10], in test [11], in test [12] and in [14] was inactive. For the same molecule, the outcome in test [15] was inactive. In addition, the half-maximal activity concentration (AC50) in [2] was 28 µM (active).
Regarding `O=C(Cl)C(F)(F)C(F)(F)C(F)(F)C(F)(F)C(F)(F)C(F)(F)C(F)(F)F`, the molecule was classed as inactive in test [2], in [4], in test [5], in [6], in test [7] and in test [8]. Moreover, the molecule was classed as inactive in [16], in test [10], in test [11], in [12] and in test [14]. Besides, the concentration at half-maximal activity (AC50) in test [3] was 69.5 µM (active); in test [13] it was 53.1 µM (active).
For `CCCCOC(=O)C(C)O` (stereo not drawn), the molecule was called inactive in test [1], in [2], in [3], in [4], in test [5] and in [6]. Besides, the result in test [7], in [8], in test [9], in test [10], in test [11] and in [12] was inactive. Also, the molecule was classed as inactive in [19], in test [14], in test [18] and in test [15].
As for `Cc1cnccn1`, the outcome in test [2], in test [3], in [4], in test [5], in test [6] and in test [7] was inactive. Also, the molecule was called inactive in test [8], in test [16], in [9], in test [10], in test [11] and in [12]. Also, the molecule was classed as inactive in test [19], in [14], in test [18] and in test [15].

Source of the values: PubChem BioAssay (EPA / NIEHS).
